DAX1 inh-1 = NR0B1 (DAX1) inhibition. inhibition, % at 6.75 µM. AID 504766. HEK293 Gal4-DAX1 luciferase reporter, luminescence. 340,000 compounds, 0.99% hits. P51843;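 active = inhibition above the mean over all tested compounds plus 3 SD, cut at about 4.2% in these data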;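 also: 0% = DAX1-transfected cells with DMSO and 100% = empty-vector control cells with DMSO; inhibition shows as a rise in luminescence from relieved DAX1 repression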
Target sequence (P51843 207-470 limits assumed): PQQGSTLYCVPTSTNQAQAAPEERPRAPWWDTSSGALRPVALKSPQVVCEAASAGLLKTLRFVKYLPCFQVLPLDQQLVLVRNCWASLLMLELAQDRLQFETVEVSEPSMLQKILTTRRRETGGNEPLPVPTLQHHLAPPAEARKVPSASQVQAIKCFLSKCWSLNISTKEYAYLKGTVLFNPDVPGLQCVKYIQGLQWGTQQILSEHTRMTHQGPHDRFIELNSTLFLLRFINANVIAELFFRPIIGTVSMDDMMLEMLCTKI
ssDAF12 agonist = activates DAF-12 receptor from parasite S. stercoralis; activation, % at 6.8 µM; AID 652126; HEK293 ssDAF-12/GRIP1 lit1-tk-luc reporter, luminescence; % of 3 µM dafachronic acid response; 370,000 compounds, 1% hits;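 active = activation above the mean over all tested compounds plus 3 SD, cut at about 0.9% in these data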;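 also: 0% = DMSO-only wells and 100% = 3 µM delta7-dafachronic acid wells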
DAX1 inh-2 = blocks DAX1 repression of SF-1 activated StAR promoter; HEK293T StAR-luciferase reporter, SF-1/DAX-1 repression relief; inhibition, % at 6.8 µM; 370,000 compounds, 1.1% hits; AID 652010;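 active = inhibition above the mean over all tested compounds plus 3 SD, cut at about 3.6% in these data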;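 also: 0% = DAX-1 cells with DMSO and 100% = cells lacking DAX-1 with DMSO; higher inhibition means more luminescence from relief of DAX-1 repression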
hgDAF12 agonist = agonists of H. glycines DAF-12 nuclear receptor; 370,000 compounds, 1.8% hits; HEK293 GAL4-hgDAF12 UAS-luciferase reporter, agonist luminescence; normalized to butyrate control; activation, % at 6.8 µM; AID 687014;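 active = activation above a cutoff set at the mean of all screened compounds plus 3 SD, cut at about 10% in these data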;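 also: 0% = DMSO wells and 100% = sodium butyrate wells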
hcDAF-12 act = activators of H. contortus DAF-12 nuclear receptor; HEK293 hcDAF-12 lit1-tk-luc reporter, luminescence; 0% DMSO, 100% Δ7-dafachronic acid; activation, % at 6.8 µM; 370,000 compounds, 1.4% hits;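 active = activation above the mean of all tested compounds plus 3 SD, cut at about 5.5% in these data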;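 also: 100% = response to 3 µM Δ7-dafachronic acid high control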
FXN GAA850 act = increases GAA850 frataxin promoter reporter activity; HEK293 lucGAA850 FXN promoter luciferase reporter, 24 h; percent of 10 µM SAHA response; 360,000 compounds, 0.56% hits; activation, % at 6 µM;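 active = activation above the average of all compounds screened plus 3 SD, cutoff fixed separately per campaign, cut at about 7.5% in these data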;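 also: 0% = DMSO wells and 100% = 10 µM SAHA wells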
LXR ag = LXR-beta agonism as hcDAF-12 counter-screen; shares compounds with hcDAF-12 act; HEK293 Gal4-LXR tk-luc reporter, luminescence, 24 h; normalized: DMSO 0%, positive control 100%; activation, % at 6.8 µM; 3,400 tested, under 10 active; AID 743027;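 active = mean percent activation of the reporter above a cutoff set as the average over tested compounds plus their standard deviation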
hcDAF12 ag = confirmation of H. contortus DAF-12 agonists | shares compounds with hcDAF-12 act | HEK293 hcDAF-12 lit1-tk-luc reporter, luminescence; % of Δ7-dafachronic acid response | AID 743032 | activation, % at 6.8 µM | 3,400 compounds, 61% hits;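 active = mean activation across triplicate tests above the threshold derived from the earlier primary screen, cut at about 5.5% in these data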;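 also: 0% = DMSO only wells and 100% = 3 µM Δ7-dafachronic acid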
hgDAF12 ag = confirmation of H. glycines DAF-12 agonists | shares compounds with hgDAF12 agonist | HEK293 GAL4-hgDAF12 luciferase reporter, agonist mode; percent of butyrate response | activation, % at 6.8 µM | 3,300 compounds, 80% hits | AID 743050;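 active = mean activation over triplicate wells above the hit cutoff derived from the earlier primary screen, cut at about 11% in these data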;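 also: 0% = DMSO low control and 100% = 2 mM sodium butyrate high control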
LXR ag 2 = activates human LXR-beta, counter-screen for DAF-12 agonists | 3,300 tested, under 10 active | shares compounds with hgDAF12 agonist | HEK293 Gal4-LXR luciferase reporter, 24 h | activation, % at 6.8 µM;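 active = mean activation of the triplicate above a set limit carried over from the primary screen, none filed active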
An asterisk follows results filed as active; / = no result shown. Hits are enriched below; roughly 4.5% of the tested compounds scored in any of these assays.

SMILES | DAX1 inh-1 | ssDAF12 agonist | DAX1 inh-2 | hgDAF12 agonist | hcDAF-12 act | FXN GAA850 act | LXR ag | hcDAF12 ag | hgDAF12 ag | LXR ag 2
CCC(C)NC(=O)Cn1cc(S(=O)(=O)N2CCCC2)c(S(=O)(=O)N2CCCC2)c1 (configuration not stated) | 1 | -1 | 0 | 3 | -2 | 0 | / | / | / | /
CC1(c2ccc(NC(=O)c3ccccc3F)cc2)CC1(Cl)Cl (configuration not stated) | 4.3* | 1 | 3 | 17* | 9.6* | 6 | 1 | 6.3* | 16* | 1
COc1ccc(C(=O)CSc2nnc(-c3cccnc3)n2-c2ccc(C)cc2)cc1 | / | -2 | -1 | 5 | 0 | / | / | / | / | /
CCc1sc(C(=O)Nc2ncccc2C)cc1C | 0 | 0 | 1 | 1 | 1 | 3 | / | / | / | /
O=C(Nc1c(-c2ccc(F)cc2)nc2ncccn12)C1CC1 | / | -1 | 0 | 2 | -2 | / | / | / | / | /
Cc1ccc(C(=O)O/N=C(\N)c2ccccn2)cc1 | -3 | -2 | -1 | -8 | -2 | -5 | / | / | / | /
COc1cc(CNc2ncnc3c2ncn3[C@H]2CN(Cc3cccc4ccccc34)C[C@@H](CO)O2)cc(OC)c1OC | / | -2 | -2 | -3 | -1 | -2 | / | / | / | /
Cc1ccccc1C(=O)n1ccc2ccc(-c3ccc4ccn(Cc5ccc(C#N)cc5)c4c3)cc21 | / | 0 | -1 | -1 | 0 | / | / | / | / | /
O=C(N/N=C/c1ccc[nH]1)c1c[nH]c2ccccc12 | 1 | 0 | 1 | -1 | 0 | 2 | / | / | / | /
O=C(Nc1nccs1)c1sc2ccccc2c1Cl | -1 | 3.0* | 3 | 18* | 15* | 2 | 2 | 16* | 17* | 1
Cc1ccc2c(c1)c1nnc(SCC(=O)NC3CC3)nc1n2C | 0 | -1 | 0 | 4 | 2 | -2 | / | / | / | /
Cc1cc(C(=O)Nc2ccc3ccccc3c2)c(C)o1 | 2 | 1.7* | 3 | 18* | 8.5* | 3 | 2 | 11* | 21* | 1
S=C(Nc1ccc(I)cc1)OC1CCC12CCC(c1ccccc1)CC2 (configuration not stated) | / | -1 | -1 | 0 | 0 | / | / | / | / | /
CC(=O)NC(Cc1ccc2c(c1)OCO2)C(=O)N1CCCC1 (configuration not stated) | / | -1 | 0 | 1 | -1 | / | / | / | / | /
COc1cc(/C=N/NC(=O)c2ccc3c(c2)OCCO3)cc(Cl)c1O | 0 | -1 | 0 | 3 | 0 | 1 | / | / | / | /
Cc1ccc(C(=O)Nc2ncc(C)s2)s1 | -2 | 0 | 2 | 17* | 6.8* | 0 | 2 | 6.3* | 18* | 1
COc1ccc(CC(=O)NNC(=O)c2ccc(Br)o2)cc1 | -1 | -1 | 0 | 0 | 0 | 1 | / | / | / | /
O=[N+]([O-])c1ccccc1-c1nc(-c2ccc(Br)o2)no1 | 3 | 2.8* | 4.5* | 21* | 15* | 6 | 1 | 8.6* | 18* | 1
COc1ccccc1C(=O)NNC(=O)c1ccccc1F | 1 | 1.5* | 3 | 16* | 11* | 5 | 1 | 11* | 15* | 1
O=C(Nc1ccc2ccccc2c1)c1ccc(Cl)cc1 | 4 | 1.7* | 3.8* | 16* | 6.8* | 3 | 2 | 9.4* | 22* | 1
